Drawing on PubChem BioAssay AID1240 (Sanford-Burnham Center for Chemical Genomics, 2008), this text covers displacement for 106 compounds.

The whole screen tested about 50,000 compounds, of which about 800 (1.6%) showed an effect of 50% or more. The full list was thinned out, with strong results kept by preference.

Bcl-2-like protein 10 (Homo sapiens), sequence (Q9HD36 whole entry, looked up): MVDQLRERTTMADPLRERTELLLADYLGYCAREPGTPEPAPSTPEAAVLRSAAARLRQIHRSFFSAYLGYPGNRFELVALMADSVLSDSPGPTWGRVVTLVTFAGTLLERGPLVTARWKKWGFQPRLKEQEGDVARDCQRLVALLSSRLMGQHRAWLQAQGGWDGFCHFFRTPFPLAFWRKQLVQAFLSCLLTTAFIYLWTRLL

The assay addresses Bcl-2-like protein 10 (Homo sapiens) (UniProt Q9HD36). In words: TR3 peptide-Bcl-B binding displacers, biochemical primary FP assay, phenotype converters (AID 1240).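 Note: 0% = Bcl-B with tracer peptide and DMSO and 100% = tracer peptide lacking Bcl-B.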 Conditions: GST-Bcl-B / FITC-TR3 peptide fluorescence polarization; stronger effect = higher value; compound at 3.75 mg/L. (In general: Fluorescence polarisation rises when a labelled molecule tumbles more slowly, as on binding a larger partner.)
`O=C(Cn1c[n+]([N-][N+](=O)[O-])cn1)Nc1ccc([N+](=O)[O-])cc1`: the displacement was 16.4%. Take `O=C1NC(=O)N(c2ccc(Cl)cc2)C(=O)/C1=C\c1cc(Br)cc(Cl)c1O`: the displacement is 4.8%. In the case of `C=CCn1cc(C=C2C(=O)NC(=O)NC2=O)c2ccccc21` it was 16.3%; in that of `CCNc1cc2oc(=O)cc(C(F)(F)F)c2cc1C`, 105%.

On to `Cc1ccc(N2C(=O)CC(=O)NC2=S)cc1`, for which the displacement is 5.6%. As to `O=[N+]([O-])c1ccc(CNCCc2cccc(F)c2)cc1`, the displacement is 2.2%. With `Cc1ccc(N2C(=O)NC(=O)/C(=C\C=C\c3ccccc3)C2=O)cc1`, the displacement is 21.4%. Take `O=C1NC(=S)N(c2ccc(Br)cc2)C(=O)/C1=C/c1ccc(-c2ccccc2C(=O)O)o1`: the displacement was 19.2%. In the case of `O=C1NC(=O)C(=Cc2ccccc2)C(=O)N1` it was -4.2%; in that of `O=C1NC(=O)N(c2ccccc2Cl)C(=O)C1=Cc1ccccc1`, 12.8%; in that of `COc1ccc(Br)cc1CN1CCN(C(=O)COc2ccccc2)CC1`, 2.5%. With `CN1C(=O)NC(=O)/C(=C/c2ccc(-c3ccc([N+](=O)[O-])cc3Br)o2)C1=O`, the displacement is -9.1%. In the case of `COC(=O)N1[C@H](c2ccccc2)[C@@H]1c1ccccc1` it was 11.9%; in that of `Cc1ccc(/C=C2/C(=O)NC(=O)N(c3ccc(Cl)cc3)C2=O)o1`, 36.2%; in that of `Cn1cc(/C=C2\C(=O)NC(=O)N(Cc3ccccc3)C2=O)c2ccccc21`, 99.3%.

Regarding `CN=C(C)c1c(O)n(C)c(=S)n(C)c1=O`, the displacement was determined as 8.8%. In the case of `Cc1ccc(NC(=O)C2C(C)(C)C2(C)C)cc1C` it was 6.9%; in that of `Cc1ccc(-n2c(/C=C3/C(=O)Nc4ccc(Br)cc43)nc3ccccc3c2=O)cc1`, 4.3%; in that of `Cc1ccccc1-n1c(CN2C(=O)c3ccccc3C2=O)nc2ccccc2c1=O`, -9.6%. Next, `O=C1NC(=O)N(Cc2ccccc2)C(=O)/C1=C/c1ccc2c(c1)OCO2`: 13.8%; `Cc1cc(C=C2C(=O)NC(=S)NC2=O)c(C)n1C`: 6.6%. Next, `O=[N+]([O-])N=C1NC(OCc2ccccc2)C(OCc2ccccc2)N1` (stereo unspecified): 1.4%; `O=C1NC(=O)C(=Cc2ccc(N3CCOCC3)cc2)C(=O)N1`: 78.9%.

In the case of `N#CC(C#N)=Cc1cccc2ccccc12`, the displacement came out at 5.7%.

For `Cc1ccc(N2C(=O)NC(=O)/C(=C\c3cn(CC(=O)O)c4ccccc34)C2=O)cc1`, the displacement was 183%. In the case of `C=CCc1cc(/C=C2\C(=O)NC(=O)N(c3cc(C)cc(C)c3)C2=O)cc(OC)c1O`, the displacement is -5.3%. Next, `CN1C(=O)NC(=O)/C(=C/c2ccc(-c3ccc([N+](=O)[O-])cc3)o2)C1=O`: 3.6%. For `Cc1nc2ccccc2c(=O)n1-c1ccc([N+](=O)[O-])cc1`, the displacement is 11.9%. Next, `CCn1cc(C=C2C(=O)NC(=O)NC2=O)c2ccccc21`: 12.6%; `COC(=O)C1C2C(=O)N(c3ccc([N+](=O)[O-])cc3)C(=O)C12c1ccc(C)cc1` (stereo unspecified): -32.2%; `Clc1ccccc1CNCCc1c[nH]c2ccccc12`: 2%. Consider `CN(C)c1ccc(/C=C2\C(=O)NC(=O)N(c3ccccc3Cl)C2=O)cc1`, for which the displacement was determined as 9.7%. Next, `O=C1c2ccccc2-c2onc3c(Br)cc(N4CC4)c1c23`: 178%. Next, `CN1C(=O)NC(=O)/C(=C\c2ccc(C(=O)O)cc2)C1=O`: 1.8%; `O=c1c2ccccc2nc(-c2cccs2)n1-c1ccccn1`: 19.3%. In the case of `Cc1cc(C=C2C(=O)NC(=S)NC2=O)c(C)n1-c1ccccc1` it was 104%.

For the compound `COc1cccc(N2C(=O)CC(=O)NC2=O)c1`, the displacement came out at -8.2%. Turning to `Cc1cc(C)cc(N2C(=O)NC(=O)/C(=C\C=C\c3ccccc3)C2=O)c1`, the displacement was 42.9%. In the case of `O=c1[nH]c(=O)n(-c2ccccc2)c(O)c1N=Nc1ccc(Br)cc1` it was 120%; in that of `O=C1NC(=O)N(Cc2ccccc2)C(=O)/C1=C\C=C\c1ccco1`, 11.3%. Consider `Cc1cc(C=C2C(=O)NC(=S)NC2=O)c(C)n1-c1ccc(Cl)cc1`, for which the displacement was 36.9%.

In the case of `O=C1C(=Cc2ccc(-c3ccccc3[N+](=O)[O-])o2)C(=O)N(c2ccccc2)C(=S)N1c1ccccc1`, the displacement is 16.4%. In the case of `O=C(O)Cn1cc(/C=C2\C(=O)NC(=O)N(c3ccc(Cl)cc3)C2=O)c2ccccc21` it was -16.9%; in that of `COc1cccc(/C=C2/C(=O)NC(=O)N(c3cccc(C)c3)C2=O)c1O`, 3.1%. Next, `CN1C(=O)NC(=O)/C(=C\c2cc3c(cc2Cl)OCO3)C1=O`: 0.4%. In the case of `CN1C(=O)C(=Cc2ccc(-c3cc(C(=O)O)ccc3Cl)o2)C(=O)N(C)C1=O` it was -2.5%. Consider `CCc1ccccc1N1C(=O)NC(=O)/C(=C\c2cc(C)n(C)c2C)C1=O`, for which the displacement is 87.7%. In the case of `COc1cc(C=C2C(=O)NC(=O)NC2=O)ccc1OCc1ccc(C(=O)O)cc1` it was 0.6%; in that of `CN1C(=O)NC(=O)/C(=C/c2ccc(-c3ccccc3[N+](=O)[O-])o2)C1=O`, 35.6%. In the case of `CSc1nc2ccccc2c(=O)n1-c1cccc(C)c1` it was -6.2%; in that of `O=C(ON1CC1(C(F)(F)F)C(F)(F)F)c1ccccc1` (stereo unspecified), 3.2%; in that of `COc1ccc(CN2CCN(Cc3cc(Br)ccc3O)CC2)cc1`, 13.1%. For `CN1C(=O)NC(=O)/C(=C/c2cn(C)c3ccccc23)C1=O`, the displacement stood at 108%. As to `COc1ccc(-c2ccc(C=C3C(=O)NC(=S)NC3=O)o2)c([N+](=O)[O-])c1`, the displacement is 34.1%. Next, `Cc1nc2cc([N+](=O)[O-])ccc2c(=O)n1-c1ccc(Cl)cc1`: 71.3%; `Cc1cc(C=C2C(=O)NC(=O)NC2=O)c(C)n1C`: 2.4%; `Cc1cc(/C=C2\C(=O)NC(=O)N(C)C2=O)c(C)n1-c1ccc2c(c1)OCO2`: 107%. For the compound `O=[N+]([O-])c1ccc(CCNC2CCCCC2)cc1`, the displacement turned out to be 3.9%. In the case of `CN1C(=O)C(=Cc2cccc(OCCOc3ccc([N+](=O)[O-])cc3)c2)C(=O)N(C)C1=O` it was 6.4%. For `COc1ccccc1-n1c(/C=C/c2ccccc2O)nc2ccccc2c1=O`, the displacement is -6%. Next, `COc1cc(OC)c(OC)cc1CN1CCN(C(=O)COc2ccccc2)CC1`: -13.1%; `COc1cccc(-n2c(/C=C/c3ccc(O)c(O)c3)nc3ccccc3c2=O)c1`: 27.7%.

In the case of `Cc1cc(Cl)ccc1OCC(=O)N1CCN(C)CC1`, the displacement was -6.7%. As for `O/N=C1/C(=C/c2ccccc2)N2CCC1CC2`, the displacement is 10.6%. In the case of `O=C1Nc2ccccc2/C1=C/c1nc2ccc(I)cc2c(=O)n1-c1ccccc1` it was 4.5%. In the case of `Cc1cc(C=C2C(=O)NC(=O)NC2=O)c(C)n1C1CCCCC1`, the displacement was found to be 124%. In the case of `COc1ccc(-n2c(/C=C/c3ccco3)nc3ccccc3c2=O)cc1` it was -27.1%; in that of `Cc1ccc(N2C(=O)NC(=O)/C(=C\c3ccc(-c4ccc(Cl)c(C(=O)O)c4)o3)C2=O)cc1`, 6.3%; in that of `O=c1oc2ccccc2c2c1C(c1ccc(Cl)cc1)c1c(c3ccccc3oc1=O)O2`, 10.3%. In the case of `Cc1ccc(-n2c(C)cc(/C=C3/C(=O)NC(=O)N(C)C3=O)c2C)cc1` it was -10.4%; in that of `O=c1[nH]c2ccccc2c(=O)n1-c1ccccc1`, -12.7%; in that of `O=C1NC(=O)C(=Cc2ccc(-c3ccc([N+](=O)[O-])cc3Cl)o2)C(=O)N1`, 66.8%. Consider `Cc1cc(/C=C2\C(=O)NC(=O)N(c3cccc(Br)c3)C2=O)c(C)n1C`, for which the displacement stood at 126%. Next, `O=C1NC(=S)NC(=O)C1=Cc1ccc(-c2ccc([N+](=O)[O-])cc2Br)o1`: 29%; `COc1ccccc1-n1c(/C=C/c2ccc(O)cc2)nc2ccccc2c1=O`: 119%; `O=C(Nc1ccc(Cl)c(-c2nc3ncccc3o2)c1)c1cccc(OCc2ccccc2)c1`: -2.6%. Take `CN1C(=O)NC(=O)/C(=C\c2ccc([N+](=O)[O-])o2)C1=O`: the displacement was 17.3%.

Consider `Cc1nc2ccc(I)cc2c(=O)n1-c1ccc([N+](=O)[O-])cc1Cl`, for which the displacement is 13%. Next, `Cc1cc(/C=C2/C(=O)NC(=O)N(C)C2=O)c(C)n1-c1ccccc1`: 49.3%; `Cc1cc([N+](=O)[O-])ccc1-c1ccc(/C=C2/C(=O)NC(=O)N(C)C2=O)o1`: 11.4%. In the case of `O=c1c2ccccc2nc(-c2ccccc2F)n1-c1cccc(Cl)c1` it was -2.3%; in that of `O=C(Cn1c[n+]([N-][N+](=O)[O-])cn1)Nc1ccc(NC(=O)Cn2c[n+]([N-][N+](=O)[O-])cn2)cc1`, 59.6%; in that of `CN1C(=O)NC(=O)/C(=C/c2ccc(-c3cccc([N+](=O)[O-])c3)o2)C1=O`, -20.5%.

For the compound `COc1ccccc1-n1c(/C=C/c2ccco2)nc2ccccc2c1=O`, the displacement worked out at -36%. In the case of `O=C1NC(=S)NC(=O)C1=Cc1cccc(OS(=O)(=O)c2ccc3ccccc3c2)c1` it was 3.4%; in that of `O=C(Cn1c[n+]([N-][N+](=O)[O-])cn1)N1CCN(C(=O)Cn2c[n+]([N-][N+](=O)[O-])cn2)CC1`, 15%; in that of `O=C1NC(=O)C(=Cc2ccc3c(c2)OCO3)C(=O)N1`, 0.3%. Next, `COC(=O)C(=O)/C(=C\c1ccc(-c2ccccc2[N+](=O)[O-])o1)C(=O)c1ccccc1`: 56.7%. In the case of `C=CCN1C(=O)NC(=O)/C(=C/c2ccc(-c3cc([N+](=O)[O-])ccc3Cl)o2)C1=O` it was 84.3%.

With `COc1ccc(OC)c(-n2c(O)c(C=C3C=Nc4ccccc43)c(=O)[nH]c2=O)c1`, the displacement was 118%. Next, `COC(=O)COc1ccc(/C=C2\C(=O)NC(=S)N(c3ccc(C)cc3)C2=O)cc1OC`: -13.5%; `O=C(CF)NC(Nc1ccc(Br)cc1)C(Cl)(Cl)Cl` (stereo unspecified): 8.3%; `CCOC(=O)c1ccc2c(c1)n(Cc1ccccc1)c(C)[n+]2CC`: -14.9%. Take `O=C(CNS(=O)(=O)c1ccccc1)Nc1ccc(Br)cc1C(=O)c1ccccc1`: the displacement is 12%.

On to `Cc1cc(C=C2C(=O)NC(=S)NC2=O)c(C)n1-c1ccc(F)cc1`, for which the displacement was 3.8%. In the case of `COc1ccc(CN2C(=O)NC(=O)/C(=C\c3ccoc3)C2=O)cc1` it was -114%; in that of `COc1ccc(N2C(=O)NC(=O)/C(=C/c3cc4c(cc3Cl)OCO4)C2=O)cc1`, 81.5%; in that of `Cc1ccc(N2C(=O)NC(=O)/C(=C\c3ccccc3OCc3ccc(C(=O)O)cc3)C2=O)cc1`, -9.2%. Next, `COc1ccc(OCC(=O)Nc2ccc(Br)cc2C(=O)c2ccccc2)cc1`: -8.4%; `C=CCOc1ccc(/C=C2\C(=O)NC(=O)N(CC=C)C2=O)cc1OC`: 10.9%; `Cc1cc(C)cc(-n2c(C)cc(C=C3C(=O)NC(=O)NC3=O)c2C)c1`: 13.1%. In the case of `Cc1cc([N+](=O)[O-])c(C)cc1-c1ccc(C=C2C(=O)NC(=O)NC2=O)o1` it was 8.4%. Turning to `CCCCn1c(=O)c(C(=O)Nc2ccc(I)cc2)c(O)c2ccccc21`, the displacement is 7.1%. For the compound `CCOc1ccc(N2C(=O)NC(=O)/C(=C\c3ccc(C)o3)C2=O)cc1`, the displacement is 11.6%. Next, `O=[N+]([O-])/C=C/c1ccccc1OCc1ccc(Cl)cc1Cl`: 4.5%; `Cc1cc(C)cc(N2C(=O)NC(=O)/C(=C\c3cc(C)n(C)c3C)C2=O)c1`: 90.5%.
